From PubChem BioAssay (NCI)
About 83,000 compounds went through this panel and 20% of them were active in at least one assay; those are over-represented in the sample as a whole.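 The test compound was applied at a single concentration to cells in 96-well plates for 48 hours, and percent growth was recorded.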 A number with no mark means an inactive call. Active and inactive are the calls of the source. How the source made its calls: active means growth percent below 10; inactive means the rest.

How the values were obtained:
Assay in all cases: NCI-60 one-dose screen, 48 h (100 = growth as untreated, 0 = no growth, -100 = all killed)
SR leukemia = settings: 10 µM unless noted
RPMI-8226 leukemia = settings: 10 µM unless noted
OVCAR-8 ovarian = settings: 10 µM unless noted
OVCAR-5 ovarian = settings: 10 µM unless noted
OVCAR-4 ovarian = settings: 10 µM unless noted
SK-OV-3 ovarian = settings: 10 µM unless noted
IGROV1 ovarian = settings: 10 µM unless noted
OVCAR-3 ovarian = settings: 10 µM unless noted
HS 578T breast = settings: 10 µM
NCI/ADR-RES ovarian = settings: 10 µM unless noted
T-47D breast = settings: 10 µM unless noted
BT-549 breast = settings: 10 µM unless noted
MDA-MB-435 melanoma = settings: 10 µM unless noted
SW-620 colon = settings: 10 µM unless noted
MCF7 breast = settings: 10 µM unless noted
HCT-116 colon = settings: 10 µM unless noted
HCC-2998 colon = settings: 10 µM
KM12 colon = settings: 10 µM unless noted

Row | SMILES | growth (SR leukemia) | growth (RPMI-8226 leukemia) | growth (OVCAR-8 ovarian) | growth (OVCAR-5 ovarian) | growth (OVCAR-4 ovarian) | growth (SK-OV-3 ovarian) | growth (IGROV1 ovarian) | growth (OVCAR-3 ovarian) | growth (HS 578T breast) | growth (NCI/ADR-RES ovarian) | growth (T-47D breast) | growth (BT-549 breast) | growth (MDA-MB-435 melanoma) | growth (SW-620 colon) | growth (MCF7 breast) | growth (HCT-116 colon) | growth (HCC-2998 colon) | growth (KM12 colon)
1 | CC1(C=O)NC(=O)NC1=O (centres undefined) | 96.6% | 109% | 94.9% | 101% | 110% | 81.9% | 111% | 115% | 104% | 107% | 95.2% | 91.4% | 111% | 101% | 95.6% | 90.5% | 94.7% | 108%
2 | CCCCn1c(C)nc2cc(Nc3nc(N4CCCCC4)nc4nc[nH]c34)ccc21 | 31.2% | 40.3% | 30.1% | 50.1% | 19% | 66.5% | 30.8% | 37.7% | 43.8% | 35% | 6.78% (active) | 18% | 37.4% | 79% | 32.5% | 48.8% | 66.2% | 38.1%
3 | COc1ccc(Nc2ncccc2NC(=O)c2cn(Cc3cccc(Oc4ccccc4)c3)nn2)cc1 | 74.2% | 86% | 87.5% | 105% | 78.7% | 103% | 98.8% | 92% | 95.7% | 76.6% | 79.1% | 93.6% | 77.8% | 106% | 89.9% | 92.4% | 115% | 84.8%
4 | CC(C)(C)c1ccc(Cn2cc(CSc3nc4ccccc4s3)nn2)cc1 | 98.7% | 97.2% | 92% | 94.4% | 97.5% | 96.6% | 90.7% | 107% | 93.7% | 92.8% | 73.4% | 87.7% | 106% | 97.3% | 91.4% | 121% | 104% | 101%
5 | CC(=O)C1=C(C)NC(SCc2nnc(-c3ccc(C)cc3)o2)=NC1c1ccc(F)cc1 (centres undefined) | 80.9% | 83.7% | 97% | 89.6% | 108% | 108% | 89% | 105% | 112% | 98.2% | 74.4% | 86.1% | 107% | 110% | 95.4% | 93.6% | 104% | 
6 | CC(C)[C@@H](C)/C=C/[C@@H](C)[C@H]1CCC2=C3C=CC4=CC(=O)CC[C@]4(C)[C@H]3CC[C@@]21C | 70.8% | 66% | 91.1% | 105% | 101% | 105% | 110% | 116% | 108% | 101% | 91.3% | 102% | 103% | 109% | 93.6% | 93% | 112% | 
7 | CCCCn1c(C)nc2ccc(Nc3nc(N4CCN(C)CC4)nc4nc[nH]c34)cc21 | 84% | 88.2% | 91.8% | 95.6% | 97.8% | 104% | 94.1% | 99.2% | 86.8% | 104% | 80.3% | 97.5% | 94.3% | 91.8% | 83% | 75.8% | 83.6% | 93.6%
8 | N#Cc1c(-c2ccc(Cl)cc2)csc1NC(=O)Nc1cccc(C(F)(F)F)c1 | 33% | 3.99% (active) | 11.4% | 42.8% | 10.4% | 9.45% (active) | 33.5% | -3.56% (active) | 47.9% | 11.6% | -5.74% (active) | 26.3% | 14.1% | 22.7% | 12.8% | 1.8% (active) | 19.9% | 12.9%
9 | CCN(CC)CCOc1ccc(/C(=C(\C)c2ccc(Cl)cc2)c2ccc(Cl)cc2)cc1 | 0.594% (active) | 14.5% | 82.7% | 80.2% | 78.8% | 103% | 80% | 83% | 77.5% | 81.5% | 55.2% | 85.2% | 87.1% | 30.8% | 34.8% | 47% | 93.6% | 40.3%
10 | Cc1cc(N(CCNc2ccnc3cc(Cl)ccc23)Cc2cccs2)nc(Cl)n1 | -22.9% (active) | -23.2% (active) | 11.5% | 12.8% | -51.3% (active) | -48.8% (active) | -1.29% (active) | -77.4% (active) | -5.93% (active) | -2.82% (active) | -34.3% (active) | -55.4% (active) | -1.48% (active) | 2.77% (active) | 5.64% (active) | -85% (active) | -14.3% (active) | 
11 | CCOC(=O)C1=C(C)N=C2Sc3cccc(OC)c3N2[C@H]1c1ccccn1 | 96.9% | 106% | 97% | 110% | 96.3% | 99.5% | 101% | 107% | 91.9% | 96.4% | 96.5% | 101% | 110% | 102% | 97% | 94.9% | 93.2% | 96.6%
12 | CCNCCNc1cc(-c2ccc(Cl)c(Cl)c2)c(C#N)c2nc3ccccc3n12 | -30.9% (active) | -39.2% (active) | -66% (active) | -76% (active) | -78.4% (active) | -94.1% (active) | -70.7% (active) | -94% (active) | -45.7% (active) | -73.4% (active) | -60.8% (active) | -70.5% (active) | -95% (active) | -67.3% (active) | -72% (active) | -87.3% (active) | -87.1% (active) | -86.6% (active)
13 | COc1ccc(-c2cnc(-c3ccc(Cl)cc3)[nH]2)cc1OC | 42.7% | 33.1% | 98.9% | 98.2% | 89.9% | 94.6% | 52.5% | 103% | 93.5% | 106% | 84.7% | 132% | 128% | 95.9% | 93.9% | 98.6% | 112% | 
14 | COc1ccc(CCCc2c3[n+](cc4c(OC)c(OC)ccc24)CCc2cc4c(cc2-3)OCO4)cc1 | 37.6% | 20.5% | 48.1% | 86.6% | 54.5% | 77.5% | 53.9% | 30% | 97.2% | 93.7% | 15.6% | 41.8% | 39.7% | 68.9% | 93.7% | 59.2% | 74% | 30.8%
15 | Cc1cc2c(-c3nc4ccccn4c3NC3CCCCC3)c(O)c(O)cc2c(O)c1-c1c(C)cc2c(-c3nc4ccccn4c3NC3CCCCC3)c(O)c(O)cc2c1O | 25.8% | 31.6% | 34.4% | 33.7% | 27.4% | 41.5% | 36.2% | 32.4% | 21.9% | 71.9% | 11.9% | 30.1% | 27.5% | 28.9% | 43% | 14.2% | 46.2% | 29.6%
16 | CCOc1cccc(/C=N/NC(=O)c2ccccc2Nc2ccnc(C(F)(F)F)c2)c1O | -20.1% (active) | -19.7% (active) | 20.7% | 13% | 25% | 8.43% (active) | -13.8% (active) | 31.5% | 39.2% | -0.31% (active) | 16.5% | 26.4% | 29.8% | 32.3% | 2.99% (active) | 14.7% | 48.6% | 33.2%
